This passage reports growth results from PubChem BioAssay (NCI).

Compounds without any hit were thinned out: in the full panel of roughly 83,000, 20% have a hit.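 Note: values are percent growth. 100 is the growth of untreated cells, values between 100 and 0 indicate rising inhibition; between -100 and 0 indicates cell death.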 Unmarked numbers belong to inactive results. Calls of active or inactive are those of the source. How the source made its calls: active means growth percent below 10; inactive means the rest.

This assay relates to EKVX NSCLC. Description: NCI-60 one-dose screen, 48 h (100 = growth as untreated, 0 = no growth, -100 = all killed). Particulars: 10 µM unless noted.
In the case of `O=C1OC(Cc2ccccc2)C1c1ccccc1` (stereo not drawn), the growth was 97.5%. For `O=C1Nc2cc(-c3ccc(NC(=O)c4ccccc4)cc3)ccc2/C1=C/c1ccc[nH]1` the value was 51.1%; for `O=C(N/N=C/c1cc2ccccc2n2nnnc12)Nc1ccccc1`, 98%; for `O=C1c2ccc3c4c(ccc(c24)C(=O)N1CCCNCc1ccccc1)C(=O)N(CCCNCc1ccccc1)C3=O`, -39.2% (active). Consider `C=C1C(=O)O[C@H]2[C@H]1CC/C(COC(=O)NCCc1c[nH]c3ccc(OC)cc13)=C\CC[C@@]1(C)O[C@@H]21`, for which the growth is 19.8%. With `CCOc1ccc(Nc2nc(-c3ccc4c(c3)NC(=O)CO4)cs2)cc1`, the growth was 89%. In the case of `COc1ccc(C(=O)c2cc(C)c(OC)c(C)c2)c(OC)c1OC(=O)C(Cl)Cl`, the growth was 58.4%. On to `CN(C)c1ccc(Nc2c3ccccc3nc3cc(NC(=O)CCN4CCCC4)ccc23)cc1`, for which the growth is 9.96% (active). As for `Cc1nc(N)nc(N[C@@H](C)c2nc3cccc(NCc4ccc(C(=O)NO)cc4)c3c(=O)n2-c2ccccc2)n1`, the growth was 76.8%.

For the molecule `COc1ccc(C/C(=C(\C)c2ccc(OCCN3CCCC3)cc2)c2ccc(OCCN3CCCC3)cc2)cc1`, the growth is 81.3%.

Regarding `NC(=NCCCOc1ccc(F)cc1)Nc1ccc(Cl)cc1`, the growth was 52.8%. As to `CCCOC(=O)N[C@H]1CCc2c(Cl)c(OC)c(OC)c(OC)c2-c2ccc(SC)c(=O)cc21`, the growth was 48.1%. Regarding `N#Cc1c(NC(=O)NCc2ccccc2)sc2c1CCCC2`, the growth was 57.8%. For `NCCCCCCNc1cc(-c2cccc(OC(F)(F)F)c2)nc2ccc(N3CCCC3)cc12`, the growth was 65.4%. On to `C[C@H]1[C@H](C)CC[C@]2(C(=O)NCC#CCN3CCN(C)CC3)CC[C@]3(C)C(=CC[C@@H]4[C@@]5(C)Cc6c([nH]c7ccccc67)C(C)(C)[C@@H]5CC[C@]43C)[C@H]12`, for which the growth is 86.5%. For `N#Cc1c(NCc2ccccc2I)sc2c1CCCCC2` the value was 78.8%; for `CN1C(=O)NC(c2ccc3c(c2)OCO3)C=C1c1ccccc1` (stereo not drawn), 95.4%. As to `COc1cc(/C=C\C(=O)O)ccc1OCc1ccccc1`, the growth was 115%. `CCN(CC)c1ccc(/C=N/NC(=O)CSc2nc3ccccc3c(=O)n2Cc2ccc(S(N)(=O)=O)cc2)c(O)c1`: the growth is 35.1%. In the case of `Cc1ccc(S(=O)(=O)NNC(=O)/C(=C\c2ccc(Cl)cc2)c2nc3ccccc3s2)cc1`, the growth was 91.1%. For `CCOC(=O)[C@@H]1CCCN(S(=O)(=O)c2ccc(S(=O)(=O)N(CC)CC)c(F)c2)C1`, the growth was 46.9%. With `Cc1ccc(CNc2c3ccccc3nc3cc(NC(=O)CCN4CCCC4)ccc23)cc1`, the growth was 39.3%.

On to `COc1ccc(CC(C)=C(c2ccc(OCCN3CCCCCC3)cc2)c2ccc(OCCN3CCCCCC3)cc2)cc1`, for which the growth was -93.6% (active). Turning to `CCCCNC(=O)Oc1ccc(/C(=C(\C)c2ccccc2)c2ccc(OCCN3CCCCC3)cc2)cc1`, the growth is 76.2%. Consider `Cn1c2ccccc2c2c3c(c4c5ccccc5n(C)c4c21)C(=O)OC3`, for which the growth is 88.1%.

With `CNC(=O)c1cc(Cn2nc(C)c(NC(=O)Nc3ccc(Cl)c(C(F)(F)F)c3)c2C)ccn1`, the growth is 102%. For the molecule `O=C(Nc1ccc(NC(=O)c2cc(=O)[nH]c3ccccc23)cc1)Nc1cccc(Cl)c1`, the growth is 85.2%. For the molecule `COc1ccc(C(=O)CSc2nc(-c3cc(OC)ccc3OC)cc(-c3ccc(Cl)cc3)c2C#N)cc1`, the growth was 79.7%.

For the molecule `Cc1cc(C)c(S(=O)(=O)Oc2ccccc2[N+](=O)[O-])c(C)c1`, the growth was 48.2%.

With `O=C(CCN1CCCC1)Nc1ccc2c(NCc3ccccc3)c3ccccc3nc2c1`, the growth is 4.75% (active). Consider `CCN(CC)c1ccc(/C=N/NC(=O)CSc2nc3ccccc3c(=O)n2CCc2ccc(S(N)(=O)=O)cc2)c(O)c1`, for which the growth was 33.8%.

Consider `O=C(CSc1nc2sc3c(c2c(=O)n1-c1ccc(Cl)cc1)CCCC3)Nc1nc(-c2cccc(Br)c2)cs1`, for which the growth is 75%. For `COc1ccc(C(C)=O)c(OC)c1` the value was 114%; for `COc1cccc(-c2nc3occn3c2-c2ccnc(NCCCNS(=O)(=O)c3ccc(C(F)(F)F)cc3)n2)c1`, 92.8%; for `C=C1C(=O)O[C@H]2[C@H]1CC/C(C(=O)NCCCCCNC(=O)/C1=C/CC[C@@]3(C)O[C@H]3[C@H]3OC(=O)C(=C)[C@@H]3CC1)=C\CC[C@@]1(C)O[C@@H]21`, 105%. `C=C1C(=O)O[C@H]2[C@H]1CC/C(COC(=O)NCc1c[nH]c3ccc(F)cc13)=C\CC[C@@]1(C)O[C@@H]21`: the growth is 10.6%. For the molecule `Cc1cc2nc3c4cccc(O)c4n(CCN(C)C)c3nc2cc1C`, the growth is 42.2%. For `O=C(Cc1ccccc1)NNc1nc(Cl)nc(N2CCN(C(c3ccccc3)c3ccccc3)CC2)n1` the value was 91.9%.
